These results are taken from paper PMC11006913.

Holding throughout (assay): PBM; 200 nM protein, PBS
Conditions in all cases: dsDNA, one strand shown

For assay [1], the target named is HESX1 (Homo sapiens, UniProt Q9UBX0 95-180, R165K).
For assay [2], the target named is HOXB4 (Homo sapiens, UniProt P17483 148-234).
Assay [3] has as its target SHOX (Homo sapiens, UniProt O15266 103-189).
Assay [4] concerns the target HESX1 (Homo sapiens, UniProt Q9UBX0 95-180).
The target of assay [5] is HOXA4 (Homo sapiens, UniProt Q00056 201-287, R217L).
Sequence of HOXA4 (Q00056 201-287 R217L): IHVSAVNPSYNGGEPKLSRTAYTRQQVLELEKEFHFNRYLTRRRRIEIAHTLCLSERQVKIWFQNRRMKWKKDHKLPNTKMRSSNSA
The target in assay [6] is HOXB4 (Homo sapiens, UniProt P17483 148-234, V174I).
Sequence of HOXB4 (Homo sapiens, UniProt P17483 148-234, V174I) (P17483 148-234 V174I): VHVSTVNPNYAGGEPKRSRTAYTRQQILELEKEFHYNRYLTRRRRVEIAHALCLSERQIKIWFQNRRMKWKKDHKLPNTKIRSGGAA
In assay [7] the target is ALX1 (Homo sapiens, UniProt Q15699 118-204, L144V).
Sequence of ALX1 (Homo sapiens, UniProt Q15699 118-204, L144V) (Q15699 118-204 L144V): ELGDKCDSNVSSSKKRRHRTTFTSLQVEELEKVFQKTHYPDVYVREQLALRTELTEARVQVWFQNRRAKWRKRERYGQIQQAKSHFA
Assay [8] concerns the target ALX3 (Homo sapiens, UniProt O95076 139-225, N203Q).
In assay [9] the target is SHOX (Homo sapiens, UniProt O15266 103-189, R173C).
Sequence of SHOX (Homo sapiens, UniProt O15266 103-189, R173C) (O15266 103-189 R173C): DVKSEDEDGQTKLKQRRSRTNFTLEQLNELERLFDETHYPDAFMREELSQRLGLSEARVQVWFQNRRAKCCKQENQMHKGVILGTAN
For assay [10], the target named is ALX1 (Homo sapiens, UniProt Q15699 118-204, L144R).
Sequence of ALX1 (Homo sapiens, UniProt Q15699 118-204, L144R) (Q15699 118-204 L144R): as the sequence (Q15699 118-204 L144V) above, with V27R counted along it
Assay [11] concerns the target ALX3 (Homo sapiens, UniProt O95076 139-225).
Assay [12] has as its target PROP1 (Homo sapiens, UniProt O75360 56-141).
Assay [13] has as its target HESX1 (Homo sapiens, UniProt Q9UBX0 95-180, R109Q).
In assay [14] the target is PROP1 (Homo sapiens, UniProt O75360 56-141, R99H).
Sequence of PROP1 (Homo sapiens, UniProt O75360 56-141, R99H) (O75360 56-141 R99H): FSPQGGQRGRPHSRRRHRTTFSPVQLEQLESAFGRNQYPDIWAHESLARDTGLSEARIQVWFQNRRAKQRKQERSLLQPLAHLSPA
Assay [15] has as its target ALX3 (Homo sapiens, UniProt O95076 139-225, L168Q).
The target in assay [16] is HESX1 (Homo sapiens, UniProt Q9UBX0 95-180, P111T).
Sequence of HESX1 (Homo sapiens, UniProt Q9UBX0 95-180, P111T) (Q9UBX0 95-180 P111T): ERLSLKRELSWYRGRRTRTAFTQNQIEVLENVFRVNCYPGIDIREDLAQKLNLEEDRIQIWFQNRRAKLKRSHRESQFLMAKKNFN
The target in assay [17] is ALX3 (Homo sapiens, UniProt O95076 139-225, L168V).
Sequence of ALX3 (Homo sapiens, UniProt O95076 139-225, L168V) (O95076 139-225 L168V): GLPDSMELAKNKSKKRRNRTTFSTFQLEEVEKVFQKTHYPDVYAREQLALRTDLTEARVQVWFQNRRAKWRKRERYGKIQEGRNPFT
For assay [18], the target named is PROP1 (Homo sapiens, UniProt O75360 56-141, F88S).
Sequence of PROP1 (Homo sapiens, UniProt O75360 56-141, F88S) (O75360 56-141 F88S): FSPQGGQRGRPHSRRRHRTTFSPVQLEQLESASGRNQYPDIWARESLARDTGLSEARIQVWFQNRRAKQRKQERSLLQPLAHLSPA
The target of assay [19] is HESX1 (Homo sapiens, UniProt Q9UBX0 95-180, F115L).
Sequence of HESX1 (Homo sapiens, UniProt Q9UBX0 95-180, F115L) (Q9UBX0 95-180 F115L): as the sequence (Q9UBX0 95-180 P111T) above, with T17P, F21L counted along it
Assay [20] deals with ALX3 (Homo sapiens, UniProt O95076 139-225, N203S).
Sequence of ALX3 (Homo sapiens, UniProt O95076 139-225, N203S) (O95076 139-225 N203S): as the sequence (O95076 139-225 L168V) above, with V30L, N65S counted along it

Sequence of ALX3 (Homo sapiens, UniProt O95076 139-225) (O95076 139-225): as the sequence (O95076 139-225 L168V) above, with V30L counted along it
Sequence of ALX3 (Homo sapiens, UniProt O95076 139-225, N203Q) (O95076 139-225 N203Q): as the sequence (O95076 139-225 L168V) above, with V30L, N65Q counted along it
Sequence of HESX1 (Homo sapiens, UniProt Q9UBX0 95-180) (Q9UBX0 95-180): as the sequence (Q9UBX0 95-180 P111T) above, with T17P counted along it
Sequence of HESX1 (Homo sapiens, UniProt Q9UBX0 95-180, R165K) (Q9UBX0 95-180 R165K): as the sequence (Q9UBX0 95-180 P111T) above, with T17P, R71K counted along it
Sequence of PROP1 (Homo sapiens, UniProt O75360 56-141) (O75360 56-141): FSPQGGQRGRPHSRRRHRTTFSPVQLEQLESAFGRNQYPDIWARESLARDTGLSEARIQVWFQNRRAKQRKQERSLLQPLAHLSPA
Sequence of ALX3 (Homo sapiens, UniProt O95076 139-225, L168Q) (O95076 139-225 L168Q): as the sequence (O95076 139-225 L168V) above, with V30Q counted along it
Sequence of HESX1 (Homo sapiens, UniProt Q9UBX0 95-180, R109Q) (Q9UBX0 95-180 R109Q): as the sequence (Q9UBX0 95-180 P111T) above, with R15Q, T17P counted along it
Sequence of SHOX (Homo sapiens, UniProt O15266 103-189) (O15266 103-189): as the sequence (O15266 103-189 R173C) above, with C71R counted along it
Sequence of HOXB4 (Homo sapiens, UniProt P17483 148-234) (P17483 148-234): as the sequence (P17483 148-234 V174I) above, with I27V counted along it

On to ATAATTAG, for which the binding signal in assay [1] is 13.4 upbm affinity estimate (log intensity, higher = more binding, comparable within an allelic series); in [2] it was 13.6 upbm affinity estimate (log intensity, higher = more binding, comparable within an allelic series); in assay [3] it was 13 upbm affinity estimate (log intensity, higher = more binding, comparable within an allelic series); in [4], 13.4 upbm affinity estimate (log intensity, higher = more binding, comparable within an allelic series); in assay [5], 12.7 upbm affinity estimate (log intensity, higher = more binding, comparable within an allelic series); in [6], 14.3 upbm affinity estimate (log intensity, higher = more binding, comparable within an allelic series). Also, the binding signal is 12.3 upbm affinity estimate (log intensity, higher = more binding, comparable within an allelic series) in assay [7]; 8.56 upbm affinity estimate (log intensity, higher = more binding, comparable within an allelic series) in [8]; 10.3 upbm affinity estimate (log intensity, higher = more binding, comparable within an allelic series) in assay [9]; 11.9 upbm affinity estimate (log intensity, higher = more binding, comparable within an allelic series) in assay [10]; 12.9 upbm affinity estimate (log intensity, higher = more binding, comparable within an allelic series) in assay [11]; 12.1 upbm affinity estimate (log intensity, higher = more binding, comparable within an allelic series) in assay [12]. In addition, the binding signal in [13] was 9.82 upbm affinity estimate (log intensity, higher = more binding, comparable within an allelic series); in assay [14] it was 12.1 upbm affinity estimate (log intensity, higher = more binding, comparable within an allelic series); in assay [15], 11.2 upbm affinity estimate (log intensity, higher = more binding, comparable within an allelic series); in assay [16] it was 12 upbm affinity estimate (log intensity, higher = more binding, comparable within an allelic series); in [17], 10.8 upbm affinity estimate (log intensity, higher = more binding, comparable within an allelic series); in [18], 7.99 upbm affinity estimate (log intensity, higher = more binding, comparable within an allelic series). Moreover, the binding signal in [19] was 8.28 upbm affinity estimate (log intensity, higher = more binding, comparable within an allelic series); in assay [20], 8.75 upbm affinity estimate (log intensity, higher = more binding, comparable within an allelic series).
Take GCAAGGGC: the binding signal was 6.38 upbm affinity estimate (log intensity, higher = more binding, comparable within an allelic series) in assay [1]; 7.23 upbm affinity estimate (log intensity, higher = more binding, comparable within an allelic series) in assay [2]; 6.38 upbm affinity estimate (log intensity, higher = more binding, comparable within an allelic series) in [4]; 9.73 upbm affinity estimate (log intensity, higher = more binding, comparable within an allelic series) in assay [5]; 7.22 upbm affinity estimate (log intensity, higher = more binding, comparable within an allelic series) in assay [6]; 6.49 upbm affinity estimate (log intensity, higher = more binding, comparable within an allelic series) in [13]. In addition, the binding signal in [16] is 6.49 upbm affinity estimate (log intensity, higher = more binding, comparable within an allelic series); in assay [19], 6.53 upbm affinity estimate (log intensity, higher = more binding, comparable within an allelic series).
Turning to AATTAGTG, the binding signal in assay [1] was 12.1 upbm affinity estimate (log intensity, higher = more binding, comparable within an allelic series); in [3], 12 upbm affinity estimate (log intensity, higher = more binding, comparable within an allelic series); in assay [4], 12.2 upbm affinity estimate (log intensity, higher = more binding, comparable within an allelic series); in assay [7], 11.8 upbm affinity estimate (log intensity, higher = more binding, comparable within an allelic series); in [8], 8.36 upbm affinity estimate (log intensity, higher = more binding, comparable within an allelic series); in assay [9], 9.65 upbm affinity estimate (log intensity, higher = more binding, comparable within an allelic series). The binding signal in assay [10] was 11.4 upbm affinity estimate (log intensity, higher = more binding, comparable within an allelic series); in assay [11] it was 12.4 upbm affinity estimate (log intensity, higher = more binding, comparable within an allelic series); in [12] it was 11.3 upbm affinity estimate (log intensity, higher = more binding, comparable within an allelic series); in assay [13], 9.26 upbm affinity estimate (log intensity, higher = more binding, comparable within an allelic series); in assay [14], 11.4 upbm affinity estimate (log intensity, higher = more binding, comparable within an allelic series); in assay [15], 10.7 upbm affinity estimate (log intensity, higher = more binding, comparable within an allelic series). For the same sequence, the binding signal in assay [16] was 10.9 upbm affinity estimate (log intensity, higher = more binding, comparable within an allelic series); in assay [17] it was 10.1 upbm affinity estimate (log intensity, higher = more binding, comparable within an allelic series); in assay [18], 7.69 upbm affinity estimate (log intensity, higher = more binding, comparable within an allelic series); in assay [19] it was 7.88 upbm affinity estimate (log intensity, higher = more binding, comparable within an allelic series); in [20], 8.46 upbm affinity estimate (log intensity, higher = more binding, comparable within an allelic series).
In the case of CCTTCGAG, the binding signal was 6.45 upbm affinity estimate (log intensity, higher = more binding, comparable within an allelic series) in assay [1]; 7.09 upbm affinity estimate (log intensity, higher = more binding, comparable within an allelic series) in assay [3]; 6.39 upbm affinity estimate (log intensity, higher = more binding, comparable within an allelic series) in [4]; 7.23 upbm affinity estimate (log intensity, higher = more binding, comparable within an allelic series) in [9]; 6.55 upbm affinity estimate (log intensity, higher = more binding, comparable within an allelic series) in assay [13]; 6.56 upbm affinity estimate (log intensity, higher = more binding, comparable within an allelic series) in assay [16]. Besides, in assay [19], the binding signal is 6.63 upbm affinity estimate (log intensity, higher = more binding, comparable within an allelic series).
CAATTATA: the binding signal was 12.8 upbm affinity estimate (log intensity, higher = more binding, comparable within an allelic series) in assay [1]; 12.2 upbm affinity estimate (log intensity, higher = more binding, comparable within an allelic series) in assay [3]; 12.8 upbm affinity estimate (log intensity, higher = more binding, comparable within an allelic series) in assay [4]; 12 upbm affinity estimate (log intensity, higher = more binding, comparable within an allelic series) in [5]; 11.7 upbm affinity estimate (log intensity, higher = more binding, comparable within an allelic series) in [7]; 8.6 upbm affinity estimate (log intensity, higher = more binding, comparable within an allelic series) in assay [8]. The binding signal in assay [9] is 9.46 upbm affinity estimate (log intensity, higher = more binding, comparable within an allelic series); in assay [10], 11.4 upbm affinity estimate (log intensity, higher = more binding, comparable within an allelic series); in [11], 12.5 upbm affinity estimate (log intensity, higher = more binding, comparable within an allelic series); in [12], 11.4 upbm affinity estimate (log intensity, higher = more binding, comparable within an allelic series); in assay [13] it was 8.93 upbm affinity estimate (log intensity, higher = more binding, comparable within an allelic series); in [14], 11.5 upbm affinity estimate (log intensity, higher = more binding, comparable within an allelic series). Also, the binding signal is 10.7 upbm affinity estimate (log intensity, higher = more binding, comparable within an allelic series) in assay [15]; 11.4 upbm affinity estimate (log intensity, higher = more binding, comparable within an allelic series) in assay [16]; 10.2 upbm affinity estimate (log intensity, higher = more binding, comparable within an allelic series) in assay [17]; 7.86 upbm affinity estimate (log intensity, higher = more binding, comparable within an allelic series) in assay [18]; 8.06 upbm affinity estimate (log intensity, higher = more binding, comparable within an allelic series) in assay [19]; 8.66 upbm affinity estimate (log intensity, higher = more binding, comparable within an allelic series) in assay [20].
